Reference: the supplement of paper PMC6555819

Tested on: VDR:RXRa (NR concentration 270 nM, RXRa partner concentration 90 nM)
Test: PBM binding z-score (relative to random genomic background probes); higher = stronger binding; sequences stand for … in GC…GCGATTGACAGCGTAGAATGAAGG
Protocol: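 Protein-binding microarray (Agilent 4x180K custom design, double-stranded 60-nt probes: 5' GC cap, 34-nt variable region, 24-nt constant primer region; full probe sequence given). Purified or IVT nuclear receptor:RXRα heterodimers (3:1 NR:RXRα, mostly 270:90 nM) or homodimers were incubated for 1 h in PBS with 2% milk and no ligand, then detected with Alexa488 antibodies. Fluorescence from o1-orientation probes (~5 replicates averaged) was converted to z-scores against 500 random hg19 background probes. Variable regions are seed direct-repeat (DR0–DR5) sites, all their single-nucleotide variants and half-site ablations.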

Sequence	PBM binding z-score
CCGAGTAGGTTACGAGCGGGCATTCAGTGCGAAT	0.355
CCGAGTAGGTTACGAGGGGCCATTCAGTGCGAAT	3.09
CGAACTAGGTCAAAGGTCAGTGAAAGGCGACGTA	5.88
CCTAGCAGGCCACGGTCACTCAAGCATTTCGCTT	-0.261
CCGAGTAGGTTACGAGGGGGCATTCAGTGCGAAT	5.35
CTATGTAGGTGAAGGGGGTCATTCAGTTTGAAAG	7.13
CCGAGTGGGTTACGAGGGGGCATTCAGTGCGAAT	5.13
TCTAGCAGGCCATAGGGTCACTCAAGAGGTACGG	2.62
CGAACTAGGTCACAGGACAGTGAAAGGCGACGTA	1.61
ATATGCAGGTTAGGGTCATTCAGAAAGTAGGGAA	4.26
CCGAGTAGATTACGAGGGGGCATTCAGTGCGAAT	3.48
GCATATAGGTAATTCAAGGTGAAAGTCCGATTGT	0.627
CGAACTAGGTCACCAGGACAGTGGAGAGGTTGGA	1.99
ATATGTAGGTTAGCGGGGGTCATTCAGACTAGGC	6.4
CGAACTAGTTCACCAGGACAGTGAAGAGGTTGGA	0.879
CCGAGTAGGTTATGAGGGGGCATTCAGTGCGAAT	5.25
ATATGTAAGTTAGGGTCATTCAGAAAGTAGGGAA	4.5
GCTCGGGGGACAAGGTCAGAGCTTTGTCCGTAGA	3.07
CTATGTAAGTTAAGGGGGTCATTCAGTTTGAAAG	6.67
CGGACTAGGTCACCAGGACAGTGAAGAGGTTGGA	1.54

Sequence	PBM binding z-score
CGTCAAAGTTCAACTAAGGTAACGTATAGCACGC	4.92
ACTCGGAGGACAAACGTCAGAGCTACGCCAGTGA	-0.401
CGAACTAGGTCATAGGACAGTGAAAGGCGACGTA	1.47
CAAACTAGGTCACGAAAGGTCAAAGCCGAATGAC	6.5
AGTCAAAGTTCAGGACGAGGTAATGTAAAGCACG	3.07
CGAACTAGGTCAAATGACAGTGAAAGGCGACGTA	1.63
CGAACTAGGTCACCAGGACAGTGAGGAGGTTGGA	1.83
CGAACTAGGTCAAAGGACAGTGTAAGGCGACGTA	1.58
CCATGTAGGTTAAGGGGGTCATTCAGTTTGAAAG	7.41
CTATGTAGGATAAGGGGGTCATTCAGTTTGAAAG	6.5
CCCACTGGGCCATTCAGAGGTCATTGATCATATG	4.02
CGTCCAAGGTCACAGGAGGTCAGTGAAGACAGAT	6.62
CGAGCTAGGTCACCAGGACAGTGAAGAGGTTGGA	1.63
CCTGCTAGGTCAATGGTCAGCTCAAGCAGCTCGC	0.923
CCAGACAGGTGAAAGGTAACTCCGTCTGGTACGC	0.557
AGAATGAGGTTACCAGAGATCAGGGAAACGCTTG	1.72
ACTAGAAGGCCAAGGGTCACTCAAGATTAGTCCG	3.26
CGCACTAGGTCATTGACAGGACAGTGAATAGTAA	2.36
CATACACGGTCAGCTAGGCCAGAGTAGGGACGGC	-0.0494
AGAATGGGGTTAAGATCAGGGAAACAGAATACAT	2.91
